Among all 5,500 compounds or so, about 2,000 (36%) were called active. About 18% were inconclusive and are not listed. Some of the results follow. A number with no mark means an inactive call. No stated cut-off is given here; in the data, active means normalized growth mostly below about 0.91 (no sharp cut-off); inconclusive means no clear call, values can overlap the other calls; inactive means mostly above about 0.92.
Test: chemical genetic growth profiling, strain panel (AID 1159580);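 further: tested at 20 µM; growth read once vehicle control cultures reached saturation at 30 °C; 1 = growth at the plate median or of vehicle wells; lower values mean less growth of the strain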
Conditions: growth OD

Question: With `COc1ccc(C2C(=O)c3ccccc3C2=O)cc1` as the compound, how does the normalized growth (S. cerevisiae deletion strains, locus YJR066W, strain TOR1, active compounds read low) read?
Answer: 0.897

Question: And the normalized growth (S. cerevisiae deletion strains, locus YJR075W, strain HOC1, active compounds read low)?
Answer: 0.983

Question: What about the normalized growth (S. cerevisiae deletion strains, locus YKL009W, strain mrt4, active compounds read low) of the same compound?
Answer: 0.958

Question: And the normalized growth (S. cerevisiae deletion strains, locus YKL068W, active compounds read low)?
Answer: 0.987

Question: And the normalized growth (S. cerevisiae deletion strains, locus YKL085W, strain MDH1 (second series), active compounds read low)?
Answer: 0.983

Question: What about the normalized growth (S. cerevisiae deletion strains, locus YKL085W, strain MDH1, active compounds read low) of the same compound?
Answer: 0.983

Question: What about the normalized growth (S. cerevisiae deletion strains, locus YKL160W, strain elf1, active compounds read low) of the same compound?
Answer: 0.998

Question: And the normalized growth (S. cerevisiae deletion strains, locus YKR001C, strain vps1, active compounds read low)?
Answer: 1

Question: What about the normalized growth (S. cerevisiae deletion strains, locus YKR026C, strain gcn3, active compounds read low) of the same compound?
Answer: 0.96

Question: And the normalized growth (S. cerevisiae deletion strains, locus YKR091W, strain srl3, active compounds read low)?
Answer: 1.01

Question: And the normalized growth (S. cerevisiae deletion strains, locus YLL001W, strain dnm1, active compounds read low)?
Answer: 0.997

Question: What about the normalized growth (S. cerevisiae deletion strains, locus YLL026W, active compounds read low) of the same compound?
Answer: 0.966

Question: And the normalized growth (S. cerevisiae deletion strains, locus YLL041C, strain sdh2, active compounds read low)?
Answer: 0.982

Question: And the normalized growth (S. cerevisiae deletion strains, locus YLR027C, strain aat2, active compounds read low)?
Answer: 0.997

Question: What about the normalized growth (S. cerevisiae deletion strains, locus YLR039C, strain RIC1, active compounds read low) of the same compound?
Answer: 0.993

Question: What about the normalized growth (S. cerevisiae deletion strains, locus YLR058C, strain SHM2, active compounds read low) of the same compound?
Answer: 0.993

Question: What about the normalized growth (S. cerevisiae deletion strains, locus YLR102C, strain apc9, active compounds read low) of the same compound?
Answer: 0.989

Question: What about the normalized growth (S. cerevisiae deletion strains, locus YLR113W, strain HOG1, active compounds read low) of the same compound?
Answer: 0.767 (active)

Question: And the normalized growth (S. cerevisiae deletion strains, locus YLR221C, strain rsa3, active compounds read low)?
Answer: 1

Question: What about the normalized growth (S. cerevisiae deletion strains, locus YLR258W, strain gsy2, active compounds read low) of the same compound?
Answer: 1.01

Question: What about the normalized growth (S. cerevisiae deletion strains, locus YLR262C, strain YPT6 (second series), active compounds read low) of the same compound?
Answer: 0.987

Question: And the normalized growth (S. cerevisiae deletion strains, locus YLR262C, strain YPT6, active compounds read low)?
Answer: 1.01

Question: And the normalized growth (S. cerevisiae deletion strains, locus YLR268W, strain sec22, active compounds read low)?
Answer: 1.01

Question: What about the normalized growth (S. cerevisiae deletion strains, locus YLR320W, strain mms22, active compounds read low) of the same compound?
Answer: 1.02

Question: What about the normalized growth (S. cerevisiae deletion strains, locus YLR330W, strain CHS5, active compounds read low) of the same compound?
Answer: 1

Question: What about the normalized growth (S. cerevisiae deletion strains, locus YLR342W, strain FKS1 (second series), active compounds read low) of the same compound?
Answer: 1.02

Question: What about the normalized growth (S. cerevisiae deletion strains, locus YLR342W, strain FKS1, active compounds read low) of the same compound?
Answer: 1

Question: And the normalized growth (S. cerevisiae deletion strains, locus YLR357W, strain rsc2, active compounds read low)?
Answer: 1.09

Question: And the normalized growth (S. cerevisiae deletion strains, locus YLR370C, strain arc18, active compounds read low)?
Answer: 1

Question: And the normalized growth (S. cerevisiae deletion strains, locus YLR371W, strain rom2, active compounds read low)?
Answer: 1.01

Question: What about the normalized growth (S. cerevisiae deletion strains, locus YLR384C, strain iki3, active compounds read low) of the same compound?
Answer: 0.992

Question: And the normalized growth (S. cerevisiae deletion strains, locus YLR418C, strain cdc73, active compounds read low)?
Answer: 0.957

Question: What about the normalized growth (S. cerevisiae deletion strains, locus YML016C, strain PPZ1, active compounds read low) of the same compound?
Answer: 1.01

Question: And the normalized growth (S. cerevisiae deletion strains, locus YML032C, strain rad52, active compounds read low)?
Answer: 1.01

Question: What about the normalized growth (S. cerevisiae deletion strains, locus YML120C, strain ndi1, active compounds read low) of the same compound?
Answer: 0.992

Question: And the normalized growth (S. cerevisiae deletion strains, locus YML124C, strain tub3, active compounds read low)?
Answer: 0.994

Question: What about the normalized growth (S. cerevisiae deletion strains, locus YMR058W, strain fet3, active compounds read low) of the same compound?
Answer: 0.979

Question: And the normalized growth (S. cerevisiae deletion strains, locus YMR078C, strain ctf18, active compounds read low)?
Answer: 0.99

Question: What about the normalized growth (S. cerevisiae deletion strains, locus YMR125W, strain sto1, active compounds read low) of the same compound?
Answer: 0.994

Question: And the normalized growth (S. cerevisiae deletion strains, locus YMR129W, active compounds read low)?
Answer: 0.972

Question: What about the normalized growth (S. cerevisiae deletion strains, locus YMR205C, strain PFK2, active compounds read low) of the same compound?
Answer: 1.01

Question: What about the normalized growth (S. cerevisiae deletion strains, locus YMR223W, strain ubp8, active compounds read low) of the same compound?
Answer: 0.976

Question: And the normalized growth (S. cerevisiae deletion strains, locus YMR231W, strain pep5, active compounds read low)?
Answer: 1.02

Question: And the normalized growth (S. cerevisiae deletion strains, locus YMR307W, strain GAS1, active compounds read low)?
Answer: 1.04

Question: And the normalized growth (S. cerevisiae deletion strains, locus YNL067W, strain RPL9B, active compounds read low)?
Answer: 0.932

Question: What about the normalized growth (S. cerevisiae deletion strains, locus YNL071W, strain lat1, active compounds read low) of the same compound?
Answer: 0.986

Question: And the normalized growth (S. cerevisiae deletion strains, locus YNL128W, strain TEP1, active compounds read low)?
Answer: 0.977

Question: What about the normalized growth (S. cerevisiae deletion strains, locus YNL153C, strain GIM3, active compounds read low) of the same compound?
Answer: 0.997

Question: What about the normalized growth (S. cerevisiae deletion strains, locus YNL183C, strain NPR1, active compounds read low) of the same compound?
Answer: 0.882

Question: What about the normalized growth (S. cerevisiae deletion strains, locus YNL209W, strain ssb2, active compounds read low) of the same compound?
Answer: 0.992

Question: What about the normalized growth (S. cerevisiae deletion strains, locus YNL233W, strain BNI4, active compounds read low) of the same compound?
Answer: 1

Question: And the normalized growth (S. cerevisiae deletion strains, locus YNL248C, strain rpa49, active compounds read low)?
Answer: 1.05

Question: And the normalized growth (S. cerevisiae deletion strains, locus YNL250W, strain rad50, active compounds read low)?
Answer: 0.987

Question: And the normalized growth (S. cerevisiae deletion strains, locus YNL271C, strain bni1, active compounds read low)?
Answer: 0.983

Question: And the normalized growth (S. cerevisiae deletion strains, locus YNL298W, strain CLA4, active compounds read low)?
Answer: 0.976

Question: What about the normalized growth (S. cerevisiae deletion strains, locus YNL307C, strain MCK1, active compounds read low) of the same compound?
Answer: 1.01

Question: And the normalized growth (S. cerevisiae deletion strains, locus YNL322C, strain KRE1 (second series), active compounds read low)?
Answer: 0.961

Question: What about the normalized growth (S. cerevisiae deletion strains, locus YNR049C, strain mso1, active compounds read low) of the same compound?
Answer: 0.982

Question: What about the normalized growth (S. cerevisiae deletion strains, locus YNR052C, strain pop2, active compounds read low) of the same compound?
Answer: 0.987

Question: What about the normalized growth (S. cerevisiae deletion strains, locus YOL012C, strain htz1) of the same compound?
Answer: 0.937

Question: What about the normalized growth (S. cerevisiae deletion strains, locus YOL147C, strain pex11, active compounds read low) of the same compound?
Answer: 0.992

Question: What about the normalized growth (S. cerevisiae deletion strains, locus YOR001W, strain rrp6, active compounds read low) of the same compound?
Answer: 1.02

Question: And the normalized growth (S. cerevisiae deletion strains, locus YOR061W, strain CKA2, active compounds read low)?
Answer: 0.999

Question: What about the normalized growth (S. cerevisiae deletion strains, locus YOR069W, strain VPS5, active compounds read low) of the same compound?
Answer: 0.997

Question: What about the normalized growth (S. cerevisiae deletion strains, locus YOR070C, strain gyp1, active compounds read low) of the same compound?
Answer: 1

Question: What about the normalized growth (S. cerevisiae deletion strains, locus YOR080W, strain dia2, active compounds read low) of the same compound?
Answer: 1.02

Question: What about the normalized growth (S. cerevisiae deletion strains, locus YOR083W, strain WHI5, active compounds read low) of the same compound?
Answer: 1.01

Question: What about the normalized growth (S. cerevisiae deletion strains, locus YOR106W, strain vam3, active compounds read low) of the same compound?
Answer: 1.04

Question: And the normalized growth (S. cerevisiae deletion strains, locus YOR136W, strain idh2, active compounds read low)?
Answer: 0.984

Question: And the normalized growth (S. cerevisiae deletion strains, locus YOR144C, strain elg1, active compounds read low)?
Answer: 0.997

Question: And the normalized growth (S. cerevisiae deletion strains, locus YOR184W, strain ser1, active compounds read low)?
Answer: 0.998

Question: What about the normalized growth (S. cerevisiae deletion strains, locus YOR231W, strain MKK1, active compounds read low) of the same compound?
Answer: 0.878

Question: And the normalized growth (S. cerevisiae deletion strains, locus YOR265W, strain rbl2, active compounds read low)?
Answer: 0.995

Question: And the normalized growth (S. cerevisiae deletion strains, locus YOR270C, strain vph1, active compounds read low)?
Answer: 1.07

Question: And the normalized growth (S. cerevisiae deletion strains, locus YOR290C, strain snf2, active compounds read low)?
Answer: 1

Question: What about the normalized growth (S. cerevisiae deletion strains, locus YOR316C, strain cot1, active compounds read low) of the same compound?
Answer: 0.983

Question: What about the normalized growth (S. cerevisiae deletion strains, locus YPL051W, strain arl3, active compounds read low) of the same compound?
Answer: 1.03

Question: What about the normalized growth (S. cerevisiae deletion strains, locus YPL078C, strain atp4, active compounds read low) of the same compound?
Answer: 1

Question: And the normalized growth (S. cerevisiae deletion strains, locus YPL106C, strain sse1, active compounds read low)?
Answer: 1.03

Question: And the normalized growth (S. cerevisiae deletion strains, locus YPL240C, strain hsp82, active compounds read low)?
Answer: 0.984

Question: What about the normalized growth (S. cerevisiae deletion strains, locus YPL256C, strain CLN2, active compounds read low) of the same compound?
Answer: 0.817 (active)

Question: And the normalized growth (S. cerevisiae deletion strains, locus YPR119W, strain clb2, active compounds read low)?
Answer: 0.998

Question: What about the normalized growth (S. cerevisiae deletion strains, locus YPR141C, strain kar3, active compounds read low) of the same compound?
Answer: 0.977

Question: And the normalized growth (S. cerevisiae deletion strains, locus YPR163C, strain tif3, active compounds read low)?
Answer: 0.995

Question: And the normalized growth (S. cerevisiae deletion strains, locus YPR167C, strain met16, active compounds read low)?
Answer: 0.998

Question: And the normalized growth (S. cerevisiae deletion strains, strain wtn01, active compounds read low)?
Answer: 0.991

Question: What about the normalized growth (S. cerevisiae strains, strain wild type, active compounds read low) of the same compound?
Answer: 1

Source: PubChem BioAssay AID1159580 (chemical genetic matrix, 2015)
